PubChem BioAssay
Values joined by “and” are separate entries in the source; they are usually repeats but may differ in a detail not shown here. Identical values can stand only once. Active and inactive are the calls of the source.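 How the source made its calls, unless noted: active means thallium flux through the channel raised or lowered by more than 3 SD from vehicle-only wells, actives on both sides; inactive means the rest.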

What was measured:
[1] = test system: Hepatitis C virus NS3 helicase; test: blockers of NS3h binding to DNA – biochemical, fluorescence polarization, NIH Clinical Collection, primary screen (AID 743270; call rule not given here); settings: NS3 helicase binding to Cy5-dT15 DNA, stronger effect = higher value, concentration not given here
[2] = target: Single-stranded DNA-binding protein (Escherichia coli (strain K12)) (UniProt P0AGE0); test: SSB-ssDNA binding inhibitors – biochemical, fluorescence polarization, NIH Clinical Collection, counter-screen for HCV NS3 helicase inhibitor project (AID 743271; in the data active means inhibition above about 28%); settings: E. coli SSB-DNA binding, stronger effect = higher value, concentration not given here
[3] = compounds distorting NS3 helicase fluorescence signal – biochemical, NIH Clinical Collection, artefact control for HCV NS3 helicase inhibitor project (AID 743272; call rule not given here;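 further: HCV NS3 helicase with a Cy5 labelled single stranded DNA probe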); settings: fluorescence interference counterscreen, HCV NS3 helicase assay; stronger effect = lower value
[4] = Wnt pathway potentiators raising nuclear beta-catenin – imaging, WNT3A-conditioned medium, mouse C2C12, NPC library, primary screen (AID 1117326; in the data active means nuclear beta-catenin stimulation mostly above about 4.2%, no sharp cut-off; inactive means mostly below about 10%); settings: stronger effect = higher value
[5] = stimulators of insulin release from INS-1E, primary screen, cell-based, 5 mM glucose, NPC library (AID 1117329;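 active means compound raises insulin release from rat beta cells at 5 mM glucose, no numeric limit stated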); settings: rat INS-1E insulin secretion, at 10 µM, stronger effect = higher value
[6] = growth inhibition of GSK3B-pretreated HCT116 cells – cell-based, CellTiter-Glo, 0.2 to 20 µM (AID 1117336;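 active means compounds lowering colon cancer cell viability after pretreatment blocking the GSK3B kinase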); settings: HCT116 viability after GSK3B inhibitor, at 20 µM, stronger effect = higher value
[7] = inhibition of endothelial tube formation, primary screen, imaging, VEGF stimulated, CD31 staining, tube area, NPC library (AID 1117340;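 active means compound that reduces growth-factor-driven endothelial tube area in a mixed cell culture, no cutoff stated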); settings: VEGF-stimulated ADSC/ECFC co-culture, at 10 µM, stronger effect = higher value
[8] = GLP1 release stimulators, primary, NCI-H716, NPC library (AID 1117341;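 active means compound raises GLP1 secretion from the human gut endocrine cells, with no numeric limit stated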); settings: NCI-H716 cells, at 10 µM, stronger effect = higher value
[9] = HCT116 colon cancer cell growth inhibition, primary screen, CellTiter-Glo luminescence, NPC library (AID 1117342;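 active means compounds that lower survival of HCT116 colon cancer cells in the luminescence readout, no numeric limit stated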); settings: at 20 µM (top of the series)
[10] = reduced SW480 viability measured with CellTiter-Glo, NPC library, primary (AID 1117343;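 active means compounds that lower viability of the colon cancer cells in the luminescence readout, with no numeric limit stated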); settings: CellTiter-Glo luminescence; at 20 µM (top of the series)
[11] = NPC library primary testing for decreased DLD-1 cell viability via CellTiter-Glo (AID 1117346;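 active means compounds that lower survival of DLD-1 colon cancer cells in the luminescence readout, no cutoff given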); settings: DLD-1 viability, CellTiter-Glo luminescence; at 20 µM (top of the series)
[12] = target: 6-phosphogluconate dehydrogenase, decarboxylating (Homo sapiens) (UniProt P52209); test: inhibition of human phosphogluconate dehydrogenase – biochemical, recombinant enzyme, NADPH absorbance, primary screen (AID 1159550;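 active means at least 20% inhibition of 6-phosphogluconate dehydrogenase activity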); settings: recombinant 6PGD, NADPH absorbance 341 nm; at 10 µM; stronger effect = higher value
Chain of 6-phosphogluconate dehydrogenase, decarboxylating (Homo sapiens) (P52209 whole entry, looked up): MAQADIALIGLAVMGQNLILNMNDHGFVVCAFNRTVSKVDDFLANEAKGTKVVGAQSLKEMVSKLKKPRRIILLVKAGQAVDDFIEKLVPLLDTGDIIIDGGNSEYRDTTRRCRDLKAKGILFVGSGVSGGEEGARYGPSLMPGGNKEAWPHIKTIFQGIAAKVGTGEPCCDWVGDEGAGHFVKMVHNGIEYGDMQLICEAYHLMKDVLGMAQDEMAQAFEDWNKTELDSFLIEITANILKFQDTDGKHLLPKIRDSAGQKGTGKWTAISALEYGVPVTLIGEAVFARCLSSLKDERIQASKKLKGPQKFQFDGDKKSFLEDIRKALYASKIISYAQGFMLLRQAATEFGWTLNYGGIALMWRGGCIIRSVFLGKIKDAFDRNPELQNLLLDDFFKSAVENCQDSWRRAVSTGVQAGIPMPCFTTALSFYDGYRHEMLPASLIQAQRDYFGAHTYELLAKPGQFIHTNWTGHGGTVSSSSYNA

[13] = viability loss with induced miR-34 in A549 – imaging, A549 dox-inducible miR-34, nuclei and caspase counts, primary screen (AID 1347080;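 active means compounds whose cell count with miR-34 switched on is under 0.7 times the count with it off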); settings: A549 miR-34 inducible, Hoechst nuclei count, 48 h
[14] = MELAS cybrid and Rieske KO viability enhancers – cell-based, MELAS cybrids, Rieske KO mouse fibroblasts, CellTiter-Glo, primary screen (AID 1508586;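 active means mean z-score across replicates of 1.96 or higher in either the MELAS or the Rieske mutant cell line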;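 further: z relative to plate mean and SD of compound and empty wells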); settings: low glucose
[15] = target: NAD(+) hydrolase SARM1 (Homo sapiens) (UniProt Q6SZW1); test: blocking NAD cleavage by SARM1 SAM-TIR – cell lysate, NAD-Glo luminescence (AID 1508614;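 active means compound whose remaining NAD level is above about 45 nM, limit read from the data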); settings: SAM-TIR HEK293T lysate NADase, at 1 µM, stronger effect = higher value
Chain of NAD(+) hydrolase SARM1 (Homo sapiens) (Q6SZW1 whole entry, looked up, the tested form may be a part): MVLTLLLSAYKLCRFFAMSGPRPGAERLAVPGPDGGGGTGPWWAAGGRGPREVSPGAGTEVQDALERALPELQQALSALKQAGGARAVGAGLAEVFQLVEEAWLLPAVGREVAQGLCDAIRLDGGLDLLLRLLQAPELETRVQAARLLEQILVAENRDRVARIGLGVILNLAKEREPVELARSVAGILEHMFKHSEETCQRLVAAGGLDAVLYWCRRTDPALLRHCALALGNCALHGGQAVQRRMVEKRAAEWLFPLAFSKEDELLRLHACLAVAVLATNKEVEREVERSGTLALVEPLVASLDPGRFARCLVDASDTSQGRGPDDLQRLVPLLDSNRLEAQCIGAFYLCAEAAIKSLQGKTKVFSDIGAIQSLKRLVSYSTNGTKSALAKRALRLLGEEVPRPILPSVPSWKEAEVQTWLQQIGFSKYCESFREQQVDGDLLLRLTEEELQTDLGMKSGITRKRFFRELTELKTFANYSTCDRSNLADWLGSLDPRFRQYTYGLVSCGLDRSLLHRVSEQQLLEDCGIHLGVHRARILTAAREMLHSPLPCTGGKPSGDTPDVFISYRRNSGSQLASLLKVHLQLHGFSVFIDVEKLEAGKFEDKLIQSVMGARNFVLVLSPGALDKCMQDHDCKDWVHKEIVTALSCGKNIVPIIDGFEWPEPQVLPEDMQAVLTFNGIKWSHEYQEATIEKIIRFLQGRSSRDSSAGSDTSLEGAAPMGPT

[16] = target: Mitogen-activated protein kinase 7 (Homo sapiens) (UniProt Q13164); test: Gal4-ERK5 driven luciferase induction – cell-based, HTS, primary screen (AID 1508626;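 active means luciferase signal above three times the same-plate solvent-only control wells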;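 further: luciferase driven by Gal4-ERK5 fusion binding five Gal4 sites before minimal TATA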); settings: HeLa Gal4-ERK5 transactivation, 18 h, at 5 µM, stronger effect = higher value
Chain of Mitogen-activated protein kinase 7 (Homo sapiens) (Q13164 whole entry, looked up, the tested form may be a part): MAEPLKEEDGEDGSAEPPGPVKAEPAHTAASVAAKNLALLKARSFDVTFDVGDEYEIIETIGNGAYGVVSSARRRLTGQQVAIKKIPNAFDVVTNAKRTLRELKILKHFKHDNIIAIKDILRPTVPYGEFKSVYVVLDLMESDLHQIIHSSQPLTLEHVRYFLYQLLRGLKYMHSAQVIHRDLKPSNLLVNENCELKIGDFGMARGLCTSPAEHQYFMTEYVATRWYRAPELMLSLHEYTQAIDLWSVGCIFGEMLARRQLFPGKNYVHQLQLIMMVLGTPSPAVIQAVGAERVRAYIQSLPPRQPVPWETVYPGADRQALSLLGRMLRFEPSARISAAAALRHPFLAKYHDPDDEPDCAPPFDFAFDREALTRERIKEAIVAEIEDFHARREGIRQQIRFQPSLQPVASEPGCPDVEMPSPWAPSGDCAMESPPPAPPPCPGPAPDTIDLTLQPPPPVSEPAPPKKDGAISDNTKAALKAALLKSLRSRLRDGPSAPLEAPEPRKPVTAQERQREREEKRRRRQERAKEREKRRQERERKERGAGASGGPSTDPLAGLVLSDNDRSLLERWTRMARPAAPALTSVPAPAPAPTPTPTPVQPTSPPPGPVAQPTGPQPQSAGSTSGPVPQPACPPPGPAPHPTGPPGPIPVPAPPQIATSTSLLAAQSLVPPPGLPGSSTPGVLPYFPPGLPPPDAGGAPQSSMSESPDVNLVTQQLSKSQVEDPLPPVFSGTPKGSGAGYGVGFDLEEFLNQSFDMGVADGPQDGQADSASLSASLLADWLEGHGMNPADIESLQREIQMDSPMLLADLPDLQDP

[17] = test system: F380Y; test: BK channel mutant inhibitors and activators – cell-based, U2OS BacMam, thallium flux, beta subunits, selectivity assay, profiling panel (AID 1259406); settings: U2OS BacMam BK variants, at 30 µM;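 further: initial slope of Thallos dye fluorescence rise after thallium is added; log ratio against the mean of 0.3% DMSO vehicle wells on the same plate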
[18] = test system: F380Y/beta2Delta; test: as above; settings: U2OS BacMam BK variants, at 30 µM
[19] = target: Calcium-activated potassium channel subunit alpha-1 (Homo sapiens) + Leucine-rich repeat-containing protein 26 (Homo sapiens) (UniProt Q12791+Q2I0M4); test: as above; settings: U2OS BacMam BK variants, F380Y/Slo1WT/gamma1, at 30 µM
Chain of Calcium-activated potassium channel subunit alpha-1 (Homo sapiens) + Leucine-rich repeat-containing protein 26 (Homo sapiens) (Q2I0M4 whole entry, looked up, one chain of several): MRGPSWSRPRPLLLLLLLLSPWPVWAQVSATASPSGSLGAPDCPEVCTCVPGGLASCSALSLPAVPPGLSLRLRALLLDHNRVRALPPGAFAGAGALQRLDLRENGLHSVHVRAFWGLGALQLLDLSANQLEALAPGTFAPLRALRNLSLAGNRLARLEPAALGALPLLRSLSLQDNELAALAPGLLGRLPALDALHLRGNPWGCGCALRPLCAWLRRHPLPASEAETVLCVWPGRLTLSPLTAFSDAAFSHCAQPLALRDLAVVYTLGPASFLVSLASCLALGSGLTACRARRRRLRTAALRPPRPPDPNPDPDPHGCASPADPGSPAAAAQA

[20] = EMT-state selective cytotoxicity in co-culture – imaging, PC-3E GFP, TEM4-18 mCherry, primary screen (AID 1345086;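 active means compounds killing one labelled cell type while sparing the other, by normalised counts and ratio limits, not self-fluorescent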;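 on all read-outs here: cells exposed to compound for 72 h before imaging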;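 on red/green cell ratio (normalised): normalised mesenchymal count divided by normalised epithelial count so high means epithelial killing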); settings: PC-3E GFP / TEM4-18 mCherry co-culture, imaging cell counts, at 1 µM; for red/green cell ratio (normalised): actives lie on both sides, counts scaled to control wells, 1 = unselective
[21] = stronger effect = lower value, cell number ratio, induced over uninduced
[22] = measured here: relative caspase fold change +Dox/-Dox
[23] = measured here: total cells with miR-34 induction, stronger effect = lower value
[24] = measured here: total cells without miR-34 induction
[25] = MELAS cybrid survival, CellTiter-Glo 48 h, stronger effect = higher value
[26] = Rieske KO mouse fibroblast survival, CellTiter-Glo 72 h
[27] = measured here: epithelial PC-3E GFP cell survival
[28] = measured here: mesenchymal TEM4-18 mCherry cell survival

With Nc1nc2ncc(CNc3ccc(C(=O)N[C@@H](CCC(=O)O)C(=O)O)cc3)nc2c(=O)[nH]1 the inhibition [1] was -2.27% (inactive), the inhibition [2] was 11% (inactive) and the fluorescence ratio [3] was 0.92 (inactive). For the same molecule, the nuclear beta-catenin stimulation ([4]; at 10 µM) was 0.8% (inactive), the nuclear beta-catenin stimulation ([4]; stimulation, at 2 µM) was 0.5% and the insulin secretion stimulation [5] was 2.4% (inactive). For the same molecule, the viability decrease [6] was -64.4% (inactive), the tube area decrease [7] was 16.7% (inactive) and the GLP1 secretion stimulation [8] was -1.5% (inactive). The inhibition of viability [9] was -2.33% (inactive), the viability decrease (inhibition) [10] was 6.4% (inactive) and the viability decrease (inhibition) [11] was -8.5% (inactive). For the same molecule, the inhibition [12] was -0.853% (inactive), the fold change [13, 21] was 0.937 (inactive) and 0.906 (inactive) and 0.91 (inactive) and the fold change [13, 22] was 1.68 and 0.997 and 3.41. The cell count [13, 23] was 10800 and 8990 and 11200, the cell count [13, 24] was 11600 and 9920 and 12300 and the z-score [14, 25] was 0.332 (inactive). The z-score [14, 26] was -0.293, the remaining NAD [15] was 10 nM (inactive) and the luciferase signal [16] was 188 AU (inactive). For the same molecule, the log fold change Tl+ flux [17] was -0.0861 (inactive), the log fold change Tl+ flux [18] was -0.000783 (inactive) and the log fold change Tl+ flux [19] was -0.00611 (inactive).
In the case of CCS(=O)(=O)CCn1c([N+](=O)[O-])cnc1C, the inhibition [1] is reported as -0.22% (inactive), the inhibition [2] is reported as 1.18% (inactive) and the fluorescence ratio [3] is reported as 0.92 (inactive). The nuclear beta-catenin stimulation ([4]; at 10 µM) was 0.7% (inactive), the nuclear beta-catenin stimulation ([4]; stimulation, at 2 µM) was 0.6% and the insulin secretion stimulation [5] was -2% (inactive). The viability decrease [6] was -16.5% (inactive), the tube area decrease [7] was -0.1% (inactive) and the GLP1 secretion stimulation [8] was 2.3% (inactive). For the same molecule, the inhibition of viability [9] was 6.2% (inactive), the viability decrease (inhibition) [10] was -14.6% (inactive) and the viability decrease (inhibition) [11] was -1.25% (inactive). The inhibition [12] was -3.03% (inactive), the red/green cell ratio (normalised) [20] was 0.88 (inactive) and the normalised cell number [20, 27] was 1.27. For the same molecule, the normalised cell number [20, 28] was 1.12, the z-score [14, 25] was -0.299 (inactive) and 0.791 (inactive) and -0.0778 (inactive) and the z-score [14, 26] was -0.288 and 0.13 and -0.654. The remaining NAD [15] was 10 nM (inactive), the luciferase signal [16] was 36 AU (inactive) and the log fold change Tl+ flux [17] was 0.0247 (inactive). For the same molecule, the log fold change Tl+ flux [18] was -0.0231 (inactive) and the log fold change Tl+ flux [19] was -0.0103 (inactive).
With C[C@]12CCC(=O)C=C1CC[C@@H]1[C@@H]2[C@@H](O)C[C@@]2(C)[C@H]1CC[C@]2(O)C(=O)CO the inhibition [1] was 0.45% (inactive), the inhibition [2] was 5.62% (inactive) and the fluorescence ratio [3] was 0.93 (inactive). For the same molecule, the nuclear beta-catenin stimulation ([4]; at 10 µM) was -0.3% (inactive), the nuclear beta-catenin stimulation ([4]; stimulation, at 2 µM) was 0.1% and the insulin secretion stimulation [5] was 1.1% (inactive). The viability decrease [6] was -18.7% (inactive), the tube area decrease [7] was 9.1% (inactive) and the GLP1 secretion stimulation [8] was 1.8% (inactive). For the same molecule, the inhibition of viability [9] was -13.9% (inactive), the viability decrease (inhibition) [10] was 14.7% (inactive) and the viability decrease (inhibition) [11] was -6.7% (inactive). The inhibition [12] was -14.6% (inactive), the z-score [14, 25] was -0.02 (inactive) and 0.332 (inactive) and the z-score [14, 26] was -0.00651 and 1.17. The remaining NAD [15] was 10 nM (inactive), the luciferase signal [16] was 124 AU (inactive) and the log fold change Tl+ flux [17] was 0.0399 (inactive). The log fold change Tl+ flux [18] was 0.0274 (inactive) and the log fold change Tl+ flux [19] was -0.00874 (inactive).
In the case of CCC(=O)O[C@]1(C(=O)CCl)[C@@H](C)C[C@H]2[C@@H]3CCC4=CC(=O)C=C[C@]4(C)[C@@]3(F)[C@@H](O)C[C@@]21C, the inhibition [1] is reported as 4.09% (inactive), the inhibition [2] is reported as 2.57% (inactive) and the fluorescence ratio [3] is reported as 0.96 (inactive). The nuclear beta-catenin stimulation ([4]; at 10 µM) was 4.4% (inactive), the nuclear beta-catenin stimulation ([4]; stimulation, at 2 µM) was 3.8% and the insulin secretion stimulation [5] was 8.3% (inactive). For the same molecule, the viability decrease [6] was -89.8% (inactive), the tube area decrease [7] was 9.1% (inactive) and the GLP1 secretion stimulation [8] was 2.1% (inactive). The inhibition of viability [9] was 2.9% (inactive), the viability decrease (inhibition) [10] was 41% (inactive) and the viability decrease (inhibition) [11] was 15.6% (inactive). The inhibition [12] was 3.17% (inactive), the fold change [13, 21] was 1.05 (inactive) and 0.839 (inactive) and the fold change [13, 22] was 2.64 and 1.67. For the same molecule, the cell count [13, 23] was 6300 and 6140, the cell count [13, 24] was 6030 and 7320 and the z-score [14, 25] was 0.507 (inactive) and -0.252 (inactive). The z-score [14, 26] was 1.67 and 0.844, the remaining NAD [15] was 10 nM (inactive) and the luciferase signal [16] was 84 AU (inactive). The log fold change Tl+ flux [17] was 0.112 (active), the log fold change Tl+ flux [18] was 0.293 (active) and the log fold change Tl+ flux [19] was 0.157 (active).
In the case of CC(=O)OCC(=O)[C@@]12OC(C)(C)O[C@@H]1C[C@H]1[C@@H]3C[C@H](F)C4=CC(=O)C=C[C@]4(C)[C@@]3(F)[C@@H](O)C[C@@]12C, the inhibition [1] is reported as 4.09% (inactive), the inhibition [2] is reported as -1.24% (inactive) and the fluorescence ratio [3] is reported as 1.01 (inactive). For the same molecule, the nuclear beta-catenin stimulation ([4]; at 10 µM) was 1.1% (inactive), the nuclear beta-catenin stimulation ([4]; stimulation, at 2 µM) was 2.1% and the insulin secretion stimulation [5] was 0.2% (inactive). For the same molecule, the viability decrease [6] was -25.9% (inactive), the tube area decrease [7] was 30.9% (inactive) and the GLP1 secretion stimulation [8] was 0.7% (inactive). The inhibition of viability [9] was 20.4% (inactive), the viability decrease (inhibition) [10] was -2.3% (inactive) and the viability decrease (inhibition) [11] was -3.8% (inactive). The inhibition [12] was -0.585% (inactive), the fold change [13, 21] was 0.945 (inactive) and 0.813 (inactive) and the fold change [13, 22] was 2.11 and 1.02. The cell count [13, 23] was 7270 and 6260, the cell count [13, 24] was 7700 and 7690 and the z-score [14, 25] was 0.454 (inactive). The z-score [14, 26] was 1.02, the remaining NAD [15] was 10 nM (inactive) and the luciferase signal [16] was 260 AU (active). For the same molecule, the log fold change Tl+ flux [17] was 0.00343 (inactive), the log fold change Tl+ flux [18] was -0.00446 (inactive) and the log fold change Tl+ flux [19] was 0.00932 (inactive).
With CCOC(=O)N1CCC(=C2c3ccc(Cl)cc3CCc3cccnc32)CC1 the inhibition [1] was -3.56% (inactive), the inhibition [2] was 6.83% (inactive) and the fluorescence ratio [3] was 0.9 (inactive). For the same molecule, the nuclear beta-catenin stimulation ([4]; at 10 µM) was 1.8% (inactive), the nuclear beta-catenin stimulation ([4]; stimulation, at 2 µM) was 1% and the insulin secretion stimulation [5] was 6.9% (inactive). For the same molecule, the viability decrease [6] was 94.1% (active), the tube area decrease [7] was 39.2% (inactive) and the GLP1 secretion stimulation [8] was 14.3% (inactive). The inhibition of viability [9] was 98.8% (active), the viability decrease (inhibition) [10] was 94% (active) and the viability decrease (inhibition) [11] was 97.2% (active). For the same molecule, the inhibition [12] was 4.3% (inactive), the red/green cell ratio (normalised) [20] was 1.35 (inactive) and the normalised cell number [20, 27] was 0.99. For the same molecule, the normalised cell number [20, 28] was 1.34, the z-score [14, 25] was -0.418 (inactive) and -1.77 (inactive) and -2.01 (inactive) and the z-score [14, 26] was 0.823 and 1.1 and 0.356. For the same molecule, the remaining NAD [15] was 10 nM (inactive) and the luciferase signal [16] was 48 AU (inactive).
